From PubChem BioAssay AID493027 (The Scripps Research Institute Molecular Screening Center, 2011) come the findings set out here.

For orientation: inhibition means the relative decrease from the control value, in per cent.

Structures are written as SMILES. In all, about 2,000 compounds went through this assay and about 45 (2%) were called active. The list comes from a sample in which actives are over-represented; it also holds similar structures and randomly drawn compounds. Unmarked numbers belong to inactive results.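 How the source made its calls: active means inhibition above the screen-wide mean inhibition plus 3 SD (cut at about 44% in these data); inactive means the rest.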

Sequence of Perilipin-1 (Homo sapiens) + 1-acylglycerol-3-phosphate O-acyltransferase ABHD5 (Homo sapiens) (O60240 whole entry, looked up): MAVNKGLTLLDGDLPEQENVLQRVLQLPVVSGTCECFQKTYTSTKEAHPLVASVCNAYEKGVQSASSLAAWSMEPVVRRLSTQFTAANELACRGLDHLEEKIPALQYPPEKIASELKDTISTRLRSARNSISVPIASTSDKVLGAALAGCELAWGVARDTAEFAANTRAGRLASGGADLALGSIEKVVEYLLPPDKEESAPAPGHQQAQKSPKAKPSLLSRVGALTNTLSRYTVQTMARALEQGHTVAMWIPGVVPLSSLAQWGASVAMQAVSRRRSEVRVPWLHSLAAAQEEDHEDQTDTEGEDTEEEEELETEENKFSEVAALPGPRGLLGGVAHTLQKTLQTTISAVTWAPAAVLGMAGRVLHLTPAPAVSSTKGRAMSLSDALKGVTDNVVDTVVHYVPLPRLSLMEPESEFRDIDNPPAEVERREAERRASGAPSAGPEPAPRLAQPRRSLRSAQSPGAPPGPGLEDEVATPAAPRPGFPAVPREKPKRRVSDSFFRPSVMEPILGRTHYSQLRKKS
Sequence of Perilipin-1 (Homo sapiens) + 1-acylglycerol-3-phosphate O-acyltransferase ABHD5 (Homo sapiens) (Q8WTS1 whole entry, looked up): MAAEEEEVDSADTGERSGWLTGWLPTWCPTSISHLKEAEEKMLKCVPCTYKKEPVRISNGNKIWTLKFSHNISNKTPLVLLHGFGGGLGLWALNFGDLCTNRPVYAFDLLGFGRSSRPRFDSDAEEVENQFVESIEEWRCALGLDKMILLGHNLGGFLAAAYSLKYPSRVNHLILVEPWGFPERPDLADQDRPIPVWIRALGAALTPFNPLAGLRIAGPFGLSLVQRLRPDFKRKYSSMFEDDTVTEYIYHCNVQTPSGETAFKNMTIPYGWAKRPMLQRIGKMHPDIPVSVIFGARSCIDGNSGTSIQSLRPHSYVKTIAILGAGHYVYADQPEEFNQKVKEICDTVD

The test has as its target Perilipin-1 (Homo sapiens) + 1-acylglycerol-3-phosphate O-acyltransferase ABHD5 (Homo sapiens) (UniProt O60240+Q8WTS1). The test is described as follows: blockers of ABHD5 binding to perilipin-1 – cell lysate, split luciferase complementation, luminescence, NIH validation set, pilot screen (AID 493027).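 Further: 0% = DMSO wells with the 100% control not disclosed.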 Conditions: split G. princeps luciferase complementation, 4 h; at 7.9 µM, active compounds read high.
With `Cc1ccccc1C(=O)NNc1ncnc2c1cnn2C`, the inhibition was -10.4%.

For the compound `CC(=O)N[C@@H](CS)C(=O)O`, the inhibition is -18.8%. `CSCCC(NC(C)=O)C(=O)Oc1ccc2c3c(c(=O)oc2c1)CCCC3` (centres undefined): the inhibition was 4.14%. Then `CC[n+]1c(C)sc2cc(C)ccc21`, with 0.88%; and `O=C(N1CCCCC1)C1(c2ccccc2)CCOCC1`, with -5.12%; and `O=C(/C=C/c1ccc2c(c1)OCO2)c1ccccn1`, with 51.3% (active).

On to `CC(C)N1C(=O)/C(=C\c2nc3ccccc3c(=O)[nH]2)c2ccccc21`, for which the inhibition is 70.2% (active). Next, `CCOc1ccc2ccccc2c1CNc1nnnn1C`: -8.53%; `Cc1cccc(OCC(=O)Nc2ccc(C(=O)NCC(C)C)cc2)c1`: -6.6%. Then `COc1cc(/C=C(\C#N)C(=O)N2CCc3ccccc32)ccc1O`, with 42.5%; and `COc1ccc(C2C(C#N)=C(N)Oc3cc(C)[nH]c(=O)c32)c(OC)c1OC` (centres undefined), with -14.5%. Next, `COc1ccc(Cc2noc(CN(C)CC3(N4CCOCC4)CCCCC3)n2)cc1OC`: -1.95%; `COC(=O)c1cc(-c2ccc(C)o2)nc2ccccc12`: 78% (active); `COc1cc2cc(C)nc(Cc3cccc4ccccc34)c2cc1OC`: 16.5%. Turning to `O=C(Nc1cccc(Cl)c1)N1CCN2C(=O)c3ccccc3C12c1ccccc1` (centres undefined), the inhibition was 6.94%. As for `O=C(CCCCCCCC(=O)c1ccccc1)c1ccccc1`, the inhibition is -5.61%. Consider `COc1ccc(CCN(C)CC(=O)Nc2cc(C)nc3ccccc23)cc1OC`, for which the inhibition is 3.27%. Turning to `CCOc1ccc(CC2CCC(=O)NC2=O)cc1` (centres undefined), the inhibition was 3.55%. Then `N#C/C(=C/c1ccccc1)C(=O)NCc1ccccc1`, with 53.3% (active); and `CCOc1cccc(N2C(=O)CC(N(CCc3ccc(OC)c(OC)c3)C(=O)CC)C2=O)c1` (centres undefined), with -6.24%.

`COc1ccc(C2OC[C@H]3O[C@H](O)[C@H](NC(C)=O)[C@@H](O)[C@@H]3O2)cc1` (some centres undefined): the inhibition was -8.14%. On to `CCNC1=C(Cl)C(=O)c2ccccc2C1=O`, for which the inhibition was -12.7%.

In the case of `O=C(Nc1ccccc1)OCC1CCCN2CCCCC12` (centres undefined), the inhibition is -5.9%. As for `COc1cc2c(cc1OC)/C(=C/c1ccc(Cl)cc1)C(=O)OC2`, the inhibition is 27.4%. `COc1ccc(/C=C/C(=O)Nc2ccccc2C(=O)O)cc1OC`: the inhibition is -6.48%. Next, `COc1ccc(/C=C2\CC/C(=C\c3ccc(OC)c(OC)c3)C2=O)cc1OC`: 59.1% (active). Regarding `CC(=O)Oc1ccc(C(=O)O)cc1OC(C)=O`, the inhibition is 2.2%. Consider `Nc1ccc(S(N)(=O)=O)cc1N`, for which the inhibition was 1.88%.

Take `O=C(O)c1ccc(C(=O)C(=O)c2ccccc2)cc1`: the inhibition was -8.11%.

Take `O=P(c1ccccc1)(c1ccccc1)c1nc(-c2ccc(Cl)cc2)oc1N1CCOCC1`: the inhibition is 2.59%.

On to `CCc1cc2c(=O)c(-c3nc(C)cs3)coc2cc1OC(C)C(=O)NCCO` (centres undefined), for which the inhibition is -3.43%. Then `CN1[C@@H]2CC[C@H]1CC(OC(=O)C(CO)c1ccccc1)C2` (some centres undefined), with -16.1%. `OC(C#CCN1CCCC1)(c1ccccc1)c1cccnc1` (centres undefined): the inhibition was 0.07%. On to `CC(CN1c2ccccc2Sc2ccccc21)N(C)C` (centres undefined), for which the inhibition is -9.88%. As for `CSCCC(NC(=O)OC(C)(C)C)C(=O)Oc1ccc2c(=O)c(-c3ccc4c(c3)OCCO4)coc2c1` (centres undefined), the inhibition was 67.4% (active). As for `O=C1ON=C(c2ccc(Cl)cc2)/C1=C/c1ccc(O)cc1`, the inhibition was 82.8% (active). Then `O=C(OCCN1CCCC1)C1(c2ccccc2)CCCC1`, with -8.49%; and `NS(=O)(=O)c1cc2c(cc1Cl)NC(C1C[C@H]3C=C[C@@H]1C3)NS2(=O)=O` (some centres undefined), with 0.4%. Next, `CC(=O)CCc1oc2ccccc2c1-c1ccccc1`: -1.83%. Then `C[C@H](NC(=O)Nc1ccccc1F)C(=O)O`, with -0.07%. For the compound `O=C(NCc1ccccc1Cl)NC(=O)c1ccccc1`, the inhibition is -2.42%. Then `CCOC(=O)C1=C(C)NC(C)=C(C(=O)OC)C1c1cccc([N+](=O)[O-])c1` (centres undefined), with 8.95%; and `CCC(C)NCCOc1ccccc1C` (centres undefined), with -6.76%; and `CC(C)C(=O)Nc1c(O)c2ccccc2[nH]c1=O`, with -16.2%.

For `C[C@]12CCC3C(CC=C4C[C@@H](O)CC[C@@]43C)C1CCC2[C@]1(C)CCC(=O)O1` (some centres undefined), the inhibition is 0.59%. Next, `CC(=O)Oc1ccc2occ(/C=N/c3cc(=O)[nH]c(=S)[nH]3)c(=O)c2c1`: -1.72%. Next, `CSCC[C@H](NC(=O)OC(C)(C)C)C(=O)N1CCC(C(=O)N[C@@H](C)C(=O)O)CC1`: -2.64%; `CCCN1CCC(NC(=O)Nc2ccc(Br)cc2)CC1`: -9.54%. On to `Cc1ccc(S(=O)(=O)N[C@@H](Cc2ccccc2)C(=O)CCl)cc1`, for which the inhibition is 82.3% (active). Turning to `NS(=O)(=O)c1ccc(CNC(=O)c2cc(-c3ccccc3)nc3ccccc23)cc1`, the inhibition was 10.2%. Take `O=C(Nc1ccc(Oc2c(F)c(F)c(F)c(F)c2F)cc1)OC1CCN2Cc3ccccc3N=C12` (centres undefined): the inhibition is 71.9% (active). In the case of `Oc1[nH]c2ccccc2c1C1=NCCCC1`, the inhibition is -6.01%. Next, `CCCCc1oc2ccccc2c1C(=O)c1cc(I)c(OCCN(CC)CC)c(I)c1`: -6.98%.

Consider `Cc1nc(C)c(C)nc1C`, for which the inhibition was -2.64%. As to `Cc1ccccc1C(=O)NCC(=O)O`, the inhibition was 0.22%.

`COc1cc2c(cc1OC)-c1nnc(C)n1C(C)(C)C2`: the inhibition was -2.21%. As to `Cc1cc(C(=O)Nc2ccccc2C(=O)N2CCCCC2)ccc1[N+](=O)[O-]`, the inhibition is -3.48%. Turning to `COc1ccc(C(=O)/C=C/c2ccc(OC(=O)c3cc(OC)c(OC)c(OC)c3)cc2)cc1`, the inhibition is 26.9%. For `COc1ccc2oc(=O)c(C(=O)Nc3ccccc3-c3ccccc3)cc2c1`, the inhibition is -7.96%.

Consider `CC(C)C1Cc2[nH]c(=O)c(C(=O)O)cc2CO1` (centres undefined), for which the inhibition was -7.52%. Then `CC1(C)c2ccccc2N2CC(=O)N(CC(N)=O)C21C` (centres undefined), with 4.18%; and `Cc1cc(-c2nn(-c3ccccc3F)cc2CN2CCC(O)CC2)c(C)s1`, with -2.82%.

On to `COc1cccc(OCc2cc(C3Nc4ccccc4C(=O)N3Cc3ccco3)ccc2OC)c1` (centres undefined), for which the inhibition was 42.9%. Next, `COC(=O)c1ccc(=O)n(Cc2ccco2)c1`: 12.2%; `Cc1ccc(NCCC(=O)c2ccccc2)cc1Cl`: -2.97%; `CCC1(c2ccccc2)NC(=S)N(c2ccc(C)c(C)c2)N1` (centres undefined): -0.55%.

With `COc1ccc(Cc2nc(-c3ccc(Br)cc3)no2)cc1`, the inhibition is -12%. Next, `O=C(Nc1cccc(Oc2c(F)c(F)c(F)c(F)c2F)c1)N1C[C@@H]2C[C@@H](C1)c1cccc(=O)n1C2`: 9%; `C[C@H]([C@@H](N)C(=O)N[C@@H](C(=O)O)[C@@H]1O[C@H](n2ccc(=O)[nH]c2=O)[C@@H](O)[C@H]1O)[C@@H](O)c1ccc(O)cn1`: 8.07%.

Turning to `COc1ccc(C2C3C(C)=NN=C3CC(C)(O)C2C(C)=O)cc1` (centres undefined), the inhibition is -2.63%.

Consider `O=C(/C=C/c1ccccc1)c1ccccc1`, for which the inhibition is 61.4% (active).

Consider `CCCOc1ccc(-c2cc(C(=O)NCC3CCCO3)c3ccccc3n2)cc1` (centres undefined), for which the inhibition was -2.49%.

For the compound `CC1(C)C(C=C(Cl)Cl)C1C(=O)N1CCN(Cc2ccccc2)CC1` (centres undefined), the inhibition is -10.6%. In the case of `CCOC(=O)C1CCCN(Cc2nc(Cc3cccc(F)c3)no2)C1` (centres undefined), the inhibition was -4.38%.
